Inconclusive results are not listed. Values without a mark were called inactive. The source made the active and inactive calls. The call rests on the fitted dose curve.
assay: Cytotoxicity counterscreen for inhibitors of SARS-CoV-2 cell entry (AID 1645845); details: cell viability (SARS-CoV-2 entry assay cells); series mostly up to 57.1 µM; activity change, negative = cytotoxicity: at the top concentration; further: nearly all actives have a fitted effect of over 50% in size
Method in brief: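 Counterscreen run in the same HEK293-ACE2 line as the pseudotyped-particle entry assay, without particles. Viability after 48 h at 37 C was read as ATP luminescence, scaled between cell-containing and cell-free wells.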
On the % scale 0 is the no-effect control and ±100 the full control effect.

Compound	outcome	activity change, negative = cytotoxicity [%]	Potency
NS(=O)(=O)c1cc2c(cc1Cl)NC(C1CC3C=CC1C3)NS2(=O)=O (centres undefined)	inactive	–	–
N#C/C(=C1/SC[C@@H](c2ccc(Cl)cc2Cl)S1)n1ccnc1	–	-10.1	–
Cc1ccc2nc(N)[nH]c(=O)c2c1Sc1ccncc1	–	-34.7	–
NC(=O)CC[C@@H](N)C(=O)O	–	-0.125	–
CCOC(=O)C1=C[C@]2(CC)CCCN3CCc4c(n1c1ccccc41)[C@@H]32	–	-18.6	–
CN1CCCN(C(c2ccccc2)c2ccc(Cl)cc2)CC1 (centres undefined)	–	-18.5	–
CC(=O)Oc1c(C)c(C)c2c(c1C)CC[C@@](C)(CCC[C@H](C)CCC[C@H](C)CCCC(C)C)O2	inactive	–	–
O=S(=O)(c1cccc2cnccc12)N1CCCNCC1	–	–	inactive
CCN(CC)CC(=O)Nc1c(C)cccc1C(=O)OC	–	-17.5	–
CC(C)(Oc1ccc(CCNC(=O)c2ccc(Cl)cc2)cc1)C(=O)O	inactive	–	–
COCc1c(C(C)C)nc(C(C)C)c(/C=C/[C@@H](O)C[C@@H](O)CC(=O)O)c1-c1ccc(F)cc1	–	-21.2	–
CC(C)=CCOc1ccc(/C=C/C(=O)c2ccc(OCC=C(C)C)cc2OCC(=O)O)cc1	inactive	–	–
OC(CCCN1CCCCC1)(c1ccccc1)c1ccccc1	–	-19.1	–
O=C1OC2(c3ccccc31)c1cc(I)c(O)c(I)c1Oc1c2cc(I)c(O)c1I	inactive	–	–
CCCCC/C=C\C/C=C\CCCCCCCC(=O)NC(C)c1ccccc1 (centres undefined)	–	-7.25	–
C#C[C@]1(OC(C)=O)CC[C@H]2[C@@H]3CCC4=C[C@@H](OC(C)=O)CC[C@@H]4[C@H]3CC[C@@]21C	–	-23.5	–
Cc1ncc(CSSCc2cnc(C)c(O)c2CO)c(CO)c1O	inactive	–	–
O=S1(=O)OC(c2ccc(O)cc2)(c2ccc(O)cc2)c2ccccc21	–	2.39	–
C[C@]12CC[C@@H]3c4ccc(O)cc4CC[C@H]3[C@@H]1CCC2=O	–	0.16	–
O=C(CCCCC(=O)Nc1c(I)cc(I)c(C(=O)O)c1I)Nc1c(I)cc(I)c(C(=O)O)c1I	inactive	–	–

Compound	outcome	activity change, negative = cytotoxicity [%]	Potency
C=Cc1c(C)c2cc3[nH]c(cc4nc(cc5nc(cc1[nH]2)C(C)=C5CCC(=O)O)C(CCC(=O)O)=C4C)c(C)c3C=C	inactive	–	–
CC(=O)c1ccc2c(c1)N(CCCN(C)C)c1ccccc1S2	–	-13	–
CCO[C@@H]1O[C@H](C(COCc2ccccc2)OCc2ccccc2)[C@H](OCc2ccccc2)[C@H]1O (some centres undefined)	–	-17	–
CC(O)Cn1cnc2c1c(=O)n(C)c(=O)n2C (centres undefined)	inactive	–	–
CCCCCCCCCCCCCCCCC(C(=O)O)C(O)(CC(=O)O)C(=O)O (centres undefined)	–	4.77	–
Oc1cccc(-c2c3nc(c(-c4cccc(O)c4)c4ccc([nH]4)c(-c4cccc(O)c4)c4nc(c(-c5cccc(O)c5)c5ccc2[nH]5)CC4)C=C3)c1	–	-7	–
COc1cccc(CCc2ccccc2OCC(CN(C)C)OC(=O)CCC(=O)O)c1 (centres undefined)	inactive	–	–
CCN(CC)CCOC(=O)C1(c2ccccc2)CCCC1	–	2.05	–
CCCOC(C(=O)OC1CCN(C)CC1)(c1ccccc1)c1ccccc1	–	-15.2	–
CN(Cc1cc(Br)cc(Br)c1N)C1CCCCC1	–	–	inactive
CCOC(CN1CCN(CC(C)C(=O)c2ccccc2)CC1)c1ccccc1 (centres undefined)	inactive [at 27.1 µM]	–	–
Cc1ccc(Cl)c(OCC(O)CNC(C)(C)C)c1 (centres undefined)	–	-10.4	–
Cn1cc(C(=O)[C@@H]2CCc3nc[nH]c3C2)c2ccccc21	inactive	–	–
C[C@@H]1C[C@H]2[C@@H]3CCC4=CC(=O)C=C[C@]4(C)[C@@]3(Cl)[C@@H](O)C[C@]2(C)[C@@]1(OC(=O)c1ccco1)C(=O)CCl	–	–	inactive
Cc1nc(C2CCCCC2)c(-c2ccc(S(N)(=O)=O)c(F)c2)o1	–	-3.08	–
CN(C)CCOC1=Cc2ccccc2Sc2ccc(Cl)cc21	–	-25.7	–
CN(C)CCn1nnnc1SCC1=C(C(=O)O)N2C(=O)[C@@H](NC(=O)Cc3csc(N)n3)[C@H]2SC1	–	-18	–
OC[C@@H](O)[C@H](O)[C@H](O)[C@@H](O)CO	inactive	–	–
C[C@@H](CN(C)C)CN1c2ccccc2Sc2ccccc21	inactive	–	–

Source: PubChem BioAssay (NCATS)
